# Measurements taken from PubChem BioAssay (EPA / NIEHS).
# Several values for one entry are separate records, joined by “and”; a condition that tells them apart may be missing. Equal values may be shown once. Results filed as inconclusive are left out. Where a structure was tested more than once in an assay, its records may differ in their call. Activity calls are given as the source filed them. How the source made its calls, unless noted: active means hit-call score of the fitted dose curve at least 0.9, where 1 is the maximum; inconclusive means response in the unintended direction; inactive means score below 0.9.
# Assays:
# [1] = molecular target: Agonist Androgen Response Element (ARE), AR (gene 367) (UniProt P10275); assay: OT_AR_ARELUC_AG_1440: Odyssey Thera (OT) 24-hour CHO-K1 Luciferase Assay for Agonist Androgen Response Element (ARE) (AID 2283379)
# Agonist Androgen Response Element (ARE), AR (gene 367), sequence (P10275 whole entry, looked up): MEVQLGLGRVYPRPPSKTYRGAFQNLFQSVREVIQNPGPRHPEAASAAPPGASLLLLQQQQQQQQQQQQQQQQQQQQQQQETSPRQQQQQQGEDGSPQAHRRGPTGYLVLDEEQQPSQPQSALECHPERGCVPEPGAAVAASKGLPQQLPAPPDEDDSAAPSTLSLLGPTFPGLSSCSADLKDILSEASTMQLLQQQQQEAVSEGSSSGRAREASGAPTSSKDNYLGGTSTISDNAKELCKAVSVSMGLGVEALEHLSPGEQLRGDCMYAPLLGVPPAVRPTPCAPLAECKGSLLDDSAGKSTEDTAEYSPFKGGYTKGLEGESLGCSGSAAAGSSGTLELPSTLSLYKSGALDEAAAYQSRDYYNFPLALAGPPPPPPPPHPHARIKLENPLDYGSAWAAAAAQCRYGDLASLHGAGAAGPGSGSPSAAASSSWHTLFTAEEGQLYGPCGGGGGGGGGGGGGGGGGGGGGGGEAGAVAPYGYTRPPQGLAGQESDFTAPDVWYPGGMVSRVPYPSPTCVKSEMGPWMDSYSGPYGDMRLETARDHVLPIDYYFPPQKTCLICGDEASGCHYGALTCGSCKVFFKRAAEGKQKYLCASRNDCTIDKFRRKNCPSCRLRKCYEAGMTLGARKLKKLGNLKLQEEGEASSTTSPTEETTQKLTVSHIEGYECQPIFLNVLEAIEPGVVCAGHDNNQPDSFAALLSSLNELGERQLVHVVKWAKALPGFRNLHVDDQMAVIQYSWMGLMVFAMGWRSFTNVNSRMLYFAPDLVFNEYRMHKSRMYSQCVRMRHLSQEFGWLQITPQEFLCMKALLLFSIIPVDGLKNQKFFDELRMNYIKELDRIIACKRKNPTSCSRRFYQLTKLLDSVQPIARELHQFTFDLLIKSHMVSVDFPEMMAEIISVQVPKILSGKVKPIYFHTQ
# Procedure, shortened: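 Gain-of-signal reporter endpoint: cells (CHO-K1, hamster) are treated 24 h, luciferin/ATP reagent added, and luminescence compared with DMSO baseline.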
# [2] = molecular target: Estrogen receptor (Homo sapiens) (UniProt P03372); assay: OT_ERa_GFPERaERE_0480: Odyssey Thera (OT) 8-hour HeLa Transcription Induction Assay for Estrogen Receptor (AID 2283381; active means hit-call score of the fitted dose curve at least 0.9, where 1 is the maximum; inactive means score below 0.9)
# Estrogen receptor (Homo sapiens), sequence (P03372 whole entry, looked up): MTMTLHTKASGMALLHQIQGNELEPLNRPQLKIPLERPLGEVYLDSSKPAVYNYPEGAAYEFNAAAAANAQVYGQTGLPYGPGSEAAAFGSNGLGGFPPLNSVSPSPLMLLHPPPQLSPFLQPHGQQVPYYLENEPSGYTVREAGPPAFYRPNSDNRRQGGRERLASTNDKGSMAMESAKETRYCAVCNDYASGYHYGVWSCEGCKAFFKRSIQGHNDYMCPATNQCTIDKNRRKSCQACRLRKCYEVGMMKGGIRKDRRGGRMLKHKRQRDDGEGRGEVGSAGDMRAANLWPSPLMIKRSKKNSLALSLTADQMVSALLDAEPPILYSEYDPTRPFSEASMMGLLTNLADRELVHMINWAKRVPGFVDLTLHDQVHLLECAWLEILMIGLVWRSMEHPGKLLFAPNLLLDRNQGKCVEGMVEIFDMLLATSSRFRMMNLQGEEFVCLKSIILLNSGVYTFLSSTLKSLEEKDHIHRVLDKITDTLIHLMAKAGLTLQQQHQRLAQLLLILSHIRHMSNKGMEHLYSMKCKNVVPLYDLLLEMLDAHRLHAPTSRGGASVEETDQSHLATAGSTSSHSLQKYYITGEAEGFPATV
# Procedure, shortened: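 Human cervical HeLa cells were treated for 8 hours, after which ERE-driven GFP induction was measured by fluorescence microscopy; increases over DMSO baseline defined activity.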
# [3] = molecular target: Estrogen receptor (Homo sapiens) (UniProt P03372); assay: OT_ERa_GFPERaERE_0120: Odyssey Thera (OT) 2-hour HeLa Transcription Induction Assay for Estrogen Receptor (AID 2283382)
# Procedure, shortened: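 Cells (human cervical HeLa) receive compound, incubate 2 hours, then are imaged for fluorescent reporter induction. Images are quantified by high content analysis, and activity is fitted as gain of signal against DMSO.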
# [4] = molecular target: Bile acid receptor (Homo sapiens) (UniProt Q96RI1); assay: OT_FXR_FXRSRC1_1440: Odyssey Thera (OT) 24-hour HEK293T Protein-Complementation Assay for Farnesoid X receptor/SRC-1 Co-activator (AID 2283384)
# Bile acid receptor (Homo sapiens), sequence (Q96RI1 whole entry, looked up, the tested form may be a part): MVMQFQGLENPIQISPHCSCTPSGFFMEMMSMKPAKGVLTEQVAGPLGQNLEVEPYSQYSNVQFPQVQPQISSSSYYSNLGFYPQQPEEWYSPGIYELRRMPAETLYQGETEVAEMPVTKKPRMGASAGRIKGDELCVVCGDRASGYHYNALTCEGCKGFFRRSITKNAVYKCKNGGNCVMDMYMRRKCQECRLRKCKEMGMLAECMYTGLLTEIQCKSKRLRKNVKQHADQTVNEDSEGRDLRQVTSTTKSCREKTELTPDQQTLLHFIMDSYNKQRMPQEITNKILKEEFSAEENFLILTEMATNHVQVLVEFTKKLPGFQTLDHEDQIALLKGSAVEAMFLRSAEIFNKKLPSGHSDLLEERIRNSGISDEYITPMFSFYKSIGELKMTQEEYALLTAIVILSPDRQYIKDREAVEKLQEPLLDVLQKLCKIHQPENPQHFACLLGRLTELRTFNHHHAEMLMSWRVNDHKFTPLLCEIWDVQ
# Procedure, shortened: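 Measures ligand-driven FXR–SRC-1 co-activator recruitment in HEK293T via fragment complementation, fluorescence intensity at 24 h. DMSO served as negative control and baseline for gain-of-signal fitting.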
# [5] = molecular target: Peroxisome proliferator-activated receptor gamma (Homo sapiens) (UniProt P37231); assay: OT_PPARg_PPARgSRC1_0480: Odyssey Thera (OT) 8-hour Protein-Complementation Assay for Peroxisome Proliferator-activated Receptor Gamma / SRC-1 Co-activator (AID 2283387);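 further: nuclear to cytoplasmic split Venus YFP fluorescence ratio reporting PPARg SRC-1 interaction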
# Peroxisome proliferator-activated receptor gamma (Homo sapiens), sequence (P37231 whole entry, looked up, the tested form may be a part): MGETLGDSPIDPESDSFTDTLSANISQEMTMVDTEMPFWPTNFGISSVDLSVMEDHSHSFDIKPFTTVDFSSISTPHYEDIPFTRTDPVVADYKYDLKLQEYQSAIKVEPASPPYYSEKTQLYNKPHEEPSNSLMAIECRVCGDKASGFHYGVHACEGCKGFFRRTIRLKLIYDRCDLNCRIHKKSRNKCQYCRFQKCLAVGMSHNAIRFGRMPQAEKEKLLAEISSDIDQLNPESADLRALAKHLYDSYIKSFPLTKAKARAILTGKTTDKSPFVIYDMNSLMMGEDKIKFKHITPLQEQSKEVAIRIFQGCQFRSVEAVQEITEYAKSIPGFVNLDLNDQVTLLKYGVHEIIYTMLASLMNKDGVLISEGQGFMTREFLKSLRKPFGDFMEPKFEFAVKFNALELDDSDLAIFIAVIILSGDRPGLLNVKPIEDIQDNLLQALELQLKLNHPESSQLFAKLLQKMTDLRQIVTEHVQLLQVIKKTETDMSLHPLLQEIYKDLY
# Procedure, shortened: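 Protein-fragment complementation in HEK293T: Venus YFP halves (residues 1-158, 159-239, mutated to IFP1/IFP2) fused to PPARg/SRC-1. 8 h exposure; N/C ratio at 488 nm; DMSO negative control.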
# [6] = molecular target: Bile acid receptor (Homo sapiens) (UniProt Q96RI1); assay: OT_FXR_FXRSRC1_0480: Odyssey Thera (OT) 8-hour HEK293T Protein-Complementation Assay for Farnesoid X receptor/SRC-1 Co-activator (AID 2283383)
# Procedure, shortened: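 PCA, HEK293T, 8 h compound exposure; FXR–SRC-1 binding reconstitutes split reporter; fluorescence intensity; positive-direction fit vs DMSO.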
# [7] = molecular target: Retinoic acid receptor RXR-alpha (Homo sapiens) (UniProt P19793); assay: OT_NURR1_NURR1RXRa_0480: Odyssey Thera (OT) 8-hour HEK293T Protein Complementation Assay for Nurr1/retinoid X receptor (RXR) (AID 2283385)
# Retinoic acid receptor RXR-alpha (Homo sapiens), sequence (P19793 whole entry, looked up, the tested form may be a part): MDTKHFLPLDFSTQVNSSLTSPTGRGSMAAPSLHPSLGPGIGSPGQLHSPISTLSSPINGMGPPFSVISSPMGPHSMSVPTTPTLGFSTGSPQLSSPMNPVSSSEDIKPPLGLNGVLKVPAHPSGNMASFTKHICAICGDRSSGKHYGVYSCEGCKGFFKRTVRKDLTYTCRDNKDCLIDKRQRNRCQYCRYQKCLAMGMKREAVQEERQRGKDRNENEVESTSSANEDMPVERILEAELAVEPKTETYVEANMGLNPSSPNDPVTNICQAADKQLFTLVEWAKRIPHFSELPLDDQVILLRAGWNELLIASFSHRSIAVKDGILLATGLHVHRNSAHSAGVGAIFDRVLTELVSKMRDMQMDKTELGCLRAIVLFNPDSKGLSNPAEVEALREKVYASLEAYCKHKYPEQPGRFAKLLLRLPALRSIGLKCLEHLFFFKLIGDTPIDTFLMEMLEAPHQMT
# Procedure, shortened: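 Interaction of bait and prey reconstitutes a functional reporter, whose fluorescence was measured in HEK293T cells dosed with compound for 8 hours. Signal gain relative to DMSO defined the single endpoint.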
# [8] = molecular target: Retinoic acid receptor RXR-alpha (Homo sapiens) (UniProt P19793); assay: OT_NURR1_NURR1RXRa_1440: Odyssey Thera (OT) 24-hour HEK293T Protein Complementation Assay for Nurr1/retinoid X receptor (RXR) (AID 2283386)
# Procedure, shortened: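 Steps: fragment-tagged Nurr1 and RXRα expressed in HEK293T; compounds added; after 24 h, complemented reporter quantified by fluorescence intensity; signal increase over DMSO fitted as the single endpoint.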
smiles,measurement,setting,value
CS/C(C)=N/OC(=O)N(C)SN(C)C(=O)O/N=C(\C)SC,outcome,[1],inactive
same,AC50,[2],93.3 µM (active)
same,outcome,[3],inactive
same,outcome,[4],inactive
same,outcome,[5],inactive
CCON=C(CC)C1=C(O)CC(c2c(C)cc(C)cc2C)CC1=O (stereo not drawn),outcome,[1],inactive
same,outcome,[2],inactive
same,outcome,[3],inactive
same,outcome,[6],inactive
same,outcome,[4],inactive
same,outcome,[7],inactive
same,outcome,[8],inactive
same,outcome,[5],inactive
CCCCC(CC)COC(=O)c1ccccc1C(=O)OCC(CC)CCCC (stereo not drawn),outcome,[2],inactive
same,outcome,[3],inactive
same,outcome,[6],inactive
same,outcome,[4],inactive
same,outcome,[7],inactive
same,outcome,[8],inactive
same,outcome,[5],inactive
CCc1nn(C)c(C(=O)NCc2ccc(C(C)(C)C)cc2)c1Cl,outcome,[2],inactive
same,outcome,[3],inactive
same,AC50,[6],0.578 µM (active)
same,AC50,[8],11.6 µM (active)
same,outcome,[5],inactive
O=C(O)COc1nc(Cl)c(Cl)cc1Cl,outcome,[2],inactive
same,outcome,[3],inactive
same,outcome,[6],inactive
same,outcome,[7],inactive
same,outcome,[8],inactive
same,outcome,[5],inactive
Cc1c(F)c(F)c(COC(=O)C2C(/C=C(\Cl)C(F)(F)F)C2(C)C)c(F)c1F (stereo not drawn),outcome,[2],inactive
same,outcome,[3],inactive
same,outcome,[6],inactive
same,outcome,[4],inactive
same,outcome,[7],inactive
same,outcome,[5],inactive
CC(C)(C)c1ccc(CSc2cnn(C(C)(C)C)c(=O)c2Cl)cc1,outcome,[2],inactive
same,outcome,[3],inactive
same,AC50,[6],5.14 µM (active)
same,outcome,[4],inactive
same,outcome,[7],inactive
same,outcome,[8],inactive
same,outcome,[5],inactive
CC(Oc1ccc(Cl)cc1Cl)C(=O)O (stereo not drawn),outcome,[2],inactive
same,outcome,[3],inactive
same,outcome,[6],inactive
same,outcome,[7],inactive
same,outcome,[8],inactive
same,outcome,[5],inactive
OC(c1ccc(Cl)cc1)(c1cncnc1)c1ccccc1Cl (stereo not drawn),AC50,[2],12.1 µM (active)
same,outcome,[3],inactive
same,outcome,[8],inactive
same,outcome,[5],inactive
COC(=O)C(C)Oc1ccc(Oc2ccc(Cl)cc2Cl)cc1 (stereo not drawn),AC50,[6],66.2 µM (active)
same,outcome,[4],inactive
same,outcome,[7],inactive
same,outcome,[5],inactive
CCCN(CCC)c1c([N+](=O)[O-])cc(S(N)(=O)=O)cc1[N+](=O)[O-],outcome,[2],inactive
same,outcome,[3],inactive
same,outcome,[5],inactive
N#Cc1cc(Br)c(O)c(Br)c1,outcome,[2],inactive
same,outcome,[3],inactive
same,outcome,[5],inactive
CNC(=S)S,outcome,[2],inactive
same,outcome,[3],inactive
same,outcome,[8],inactive
same,outcome,[5],inactive
COC(=O)C=C(C)OP(=O)(OC)OC,outcome,[2],inactive
same,outcome,[3],inactive
same,outcome,[6],inactive
same,outcome,[4],inactive
same,outcome,[7],inactive
same,outcome,[8],inactive
same,outcome,[5],inactive
Fc1ccc(Oc2ccnc3cc(Cl)cc(Cl)c23)cc1,outcome,[2],inactive
same,outcome,[3],inactive
same,AC50,[6],12.6 µM (active)
same,AC50,[4],29.1 µM (active)
same,AC50,[7],28.3 µM (active)
same,outcome,[7],inactive
same,AC50,[8],70.8 µM (active) and 65.4 µM (active)
same,outcome,[5],inactive
COc1cnc(OC)n2nc(NS(=O)(=O)c3c(OCC(F)F)cccc3C(F)(F)F)nc12,outcome,[2],inactive
same,outcome,[3],inactive
same,outcome,[7],inactive
same,outcome,[8],inactive
same,outcome,[5],inactive
CCOP(=S)(OCC)SCn1c(=O)oc2cc(Cl)ccc21,outcome,[2],inactive
same,outcome,[3],inactive
same,AC50,[6],17.9 µM (active)
same,AC50,[4],12 µM (active)
same,outcome,[7],inactive
same,outcome,[8],inactive
same,outcome,[5],inactive
COC(=O)N(OC)c1ccccc1COc1ccn(-c2ccc(Cl)cc2)n1,outcome,[2],inactive
same,outcome,[3],inactive
same,AC50,[6],1.54 µM (active)
same,AC50,[4],1.45 µM (active)
same,outcome,[7],inactive
same,outcome,[8],inactive
same,outcome,[5],inactive
COc1nc(NC(C)C)nc(NC(C)C)n1,outcome,[2],inactive
same,outcome,[3],inactive
same,outcome,[6],inactive
same,outcome,[8],inactive
same,outcome,[5],inactive
CNC(=O)ON=CC(C)(C)SC,outcome,[2],inactive
same,outcome,[3],inactive
same,outcome,[6],inactive
same,outcome,[4],inactive
same,outcome,[7],inactive
same,outcome,[8],inactive
same,outcome,[5],inactive
CCOc1cc(Oc2ccc(C(F)(F)F)cc2Cl)ccc1[N+](=O)[O-],outcome,[2],inactive
same,outcome,[3],inactive
same,outcome,[6],inactive
same,outcome,[4],inactive
same,outcome,[8],inactive
same,outcome,[5],inactive
O=C(O)c1nc(Cl)ccc1Cl,outcome,[2],inactive
same,outcome,[3],inactive
same,outcome,[7],inactive
same,outcome,[8],inactive
C#CCOS(=O)OC1CCCCC1Oc1ccc(C(C)(C)C)cc1 (stereo not drawn),outcome,[2],inactive
same,outcome,[3],inactive
same,AC50,[6],21.4 µM (active)
same,AC50,[4],31.1 µM (active)
same,AC50,[7],39.4 µM (active)
same,outcome,[7],inactive
same,AC50,[8],31.6 µM (active)
same,outcome,[8],inactive
same,outcome,[5],inactive
CCNc1nc(Cl)nc(NCC)n1,outcome,[2],inactive
same,outcome,[3],inactive
same,outcome,[6],inactive
same,outcome,[4],inactive
same,outcome,[7],inactive
same,outcome,[8],inactive
same,outcome,[5],inactive
COP(=S)(OC)Oc1nc(Cl)c(Cl)cc1Cl,outcome,[2],inactive
same,outcome,[3],inactive
same,outcome,[6],inactive
same,outcome,[7],inactive
same,outcome,[8],inactive
same,outcome,[5],inactive
CC(C)C1(C)N=C(c2nc3ccccc3cc2C(=O)O)NC1=O (stereo not drawn),outcome,[2],inactive
same,outcome,[3],inactive
same,outcome,[6],inactive
same,outcome,[4],inactive
same,outcome,[7],inactive
same,outcome,[8],inactive
same,outcome,[5],inactive
COP(N)(=O)SC (stereo not drawn),outcome,[2],inactive
same,outcome,[3],inactive
same,outcome,[6],inactive
same,outcome,[4],inactive
same,outcome,[7],inactive
same,outcome,[8],inactive
same,outcome,[5],inactive
CCOC(=O)C(Cl)Cc1cc(-n2nc(C)n(C(F)F)c2=O)c(F)cc1Cl (stereo not drawn),outcome,[2],inactive
same,outcome,[3],inactive
same,AC50,[6],22.4 µM (active)
same,outcome,[4],inactive
same,AC50,[7],12.7 µM (active)
same,outcome,[7],inactive
same,outcome,[8],inactive
same,outcome,[5],inactive
